We go through eleven compounds from ChEMBL document CHEMBL3988442, “University of Dundee, Small-Polar-MMV Screening Library” (2021).

Parameters in all cases: scale not given: direction of the effect not stated beside the values
The target of assay [1] is Protein translocase subunit SecA (Escherichia coli (strain K12)) (UniProt P10408). In words: Assay to Identify E. coli SecA ATPase Inhibitors. In kind it is functional. The note with it: 30 µM.
Assay [2] addresses T1, Ubiquitin-activating enzyme e1, putative (Leishmania donovani (strain BPK282A1)) (UniProt E9BSI1).
T1 sequence (whole entry): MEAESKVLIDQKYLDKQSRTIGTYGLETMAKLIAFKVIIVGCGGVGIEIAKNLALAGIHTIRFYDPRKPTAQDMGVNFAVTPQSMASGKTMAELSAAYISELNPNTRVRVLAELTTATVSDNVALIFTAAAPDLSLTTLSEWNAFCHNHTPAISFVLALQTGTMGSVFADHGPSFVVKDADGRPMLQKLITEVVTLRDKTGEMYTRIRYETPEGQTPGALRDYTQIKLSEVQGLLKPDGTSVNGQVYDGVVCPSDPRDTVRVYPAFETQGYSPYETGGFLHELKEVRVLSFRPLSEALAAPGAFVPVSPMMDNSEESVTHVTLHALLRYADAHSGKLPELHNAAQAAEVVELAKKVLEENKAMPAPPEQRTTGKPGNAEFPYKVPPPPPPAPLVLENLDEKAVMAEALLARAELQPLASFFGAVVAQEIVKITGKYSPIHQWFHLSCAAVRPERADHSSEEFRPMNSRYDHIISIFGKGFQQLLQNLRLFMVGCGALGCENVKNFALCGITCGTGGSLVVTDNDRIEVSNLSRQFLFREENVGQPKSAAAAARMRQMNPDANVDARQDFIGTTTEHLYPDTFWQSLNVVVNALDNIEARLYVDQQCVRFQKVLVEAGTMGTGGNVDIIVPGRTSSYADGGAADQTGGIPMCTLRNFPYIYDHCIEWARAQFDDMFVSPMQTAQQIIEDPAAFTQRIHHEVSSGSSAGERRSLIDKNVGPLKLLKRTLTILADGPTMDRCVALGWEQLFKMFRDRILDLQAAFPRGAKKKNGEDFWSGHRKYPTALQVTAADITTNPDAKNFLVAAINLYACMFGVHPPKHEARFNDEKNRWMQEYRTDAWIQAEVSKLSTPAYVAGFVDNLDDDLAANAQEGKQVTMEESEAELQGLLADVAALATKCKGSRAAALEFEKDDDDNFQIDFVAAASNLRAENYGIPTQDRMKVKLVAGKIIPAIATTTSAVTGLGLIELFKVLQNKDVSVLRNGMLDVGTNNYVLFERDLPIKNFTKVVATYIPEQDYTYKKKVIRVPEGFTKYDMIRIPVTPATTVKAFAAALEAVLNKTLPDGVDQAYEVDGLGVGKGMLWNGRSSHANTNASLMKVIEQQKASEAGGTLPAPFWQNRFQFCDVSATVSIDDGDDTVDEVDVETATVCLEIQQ
Briefly: Leishmania donovani Ubiquitin Activating Enzyme (LdE1). In kind it is functional. The note with it: 30 µM.

The target in assay [3] is AMP-activated protein kinase, AMPK (Homo sapiens) (UniProt P54646+O43741+P54619+Q9UGJ0+Q9Y478+Q13131+Q9UGI9). In words: AMP-dependent Kinase enzyme assay. An in vitro enzyme assay that detects ADP turnover that is directly proportional to AMPK activity. This uses naive AMPK that is activated during the assay with MK-8722. The note with it: 30 µM. Format: functional.
Assay [4] has as its target Sialic acid-binding Ig-like lectin 9 (Homo sapiens) (UniProt Q9Y336). In words: Hs-Siglec9 ALPHAscreen SOP 20170721. The note with it: 10 µM. (Bead proximity is the source of the signal in Alpha formats.)
For a further assay, the system named is Trypanosoma cruzi. Briefly: Trypanosoma cruzi phosphomannomutase and mannose-1-phosphate guanylyltransferase assay. In kind it is functional. The note with it: 10 µM.
The target of assay [5] is T2, Arginase-2, mitochondrial (Homo sapiens) (UniProt P78540).
T2 sequence (whole entry): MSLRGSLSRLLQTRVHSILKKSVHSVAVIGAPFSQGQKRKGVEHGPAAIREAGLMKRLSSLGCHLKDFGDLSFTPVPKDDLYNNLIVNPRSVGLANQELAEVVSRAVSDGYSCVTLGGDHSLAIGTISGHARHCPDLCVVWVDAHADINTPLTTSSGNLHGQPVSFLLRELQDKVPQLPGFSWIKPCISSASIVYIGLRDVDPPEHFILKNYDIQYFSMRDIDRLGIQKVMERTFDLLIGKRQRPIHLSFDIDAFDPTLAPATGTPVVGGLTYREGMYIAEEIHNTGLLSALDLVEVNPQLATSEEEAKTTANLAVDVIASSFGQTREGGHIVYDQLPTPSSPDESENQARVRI
Briefly: in vitro enzyme assay to detect the production of urea directly proportional to the activity of Arginase II. Note: in the data most compounds retested in dose-response had high values. In kind it is functional. The note with it: 33.3 µM.

The target of assay [6] is T3, Proteasome subunit beta (Trypanosoma cruzi) (UniProt O96673).
T3 sequence (whole entry): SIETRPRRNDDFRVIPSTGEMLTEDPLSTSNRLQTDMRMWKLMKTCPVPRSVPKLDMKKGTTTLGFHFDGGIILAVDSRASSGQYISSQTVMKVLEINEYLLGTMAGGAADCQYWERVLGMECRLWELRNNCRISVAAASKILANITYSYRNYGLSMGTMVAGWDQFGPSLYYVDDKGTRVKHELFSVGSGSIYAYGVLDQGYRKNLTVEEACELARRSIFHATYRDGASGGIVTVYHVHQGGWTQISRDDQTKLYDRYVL
Briefly: Trypanosoma cruzi proteasome chymotrypsin-like activity (TcProtChymo) assay. Note: in the data most compounds retested in dose-response had high values. In kind it is functional. The note with it: 9.37 µM.

A further assay is filed under the species Homo sapiens. Briefly: To identify inhibition of the IFN signalling (Jak-Stat) pathway via expression of an eGFP reporter gene under the control of an IFN-stimulated response element (ISRE) containing MxA promoter. Format: functional. The note with it: 30 µM.
For assay [7], the target named is T4, Tyrosyl-tRNA synthetase, putative (Trypanosoma cruzi (strain CL Brener)) (UniProt Q4DSP6).
T4 sequence (whole entry): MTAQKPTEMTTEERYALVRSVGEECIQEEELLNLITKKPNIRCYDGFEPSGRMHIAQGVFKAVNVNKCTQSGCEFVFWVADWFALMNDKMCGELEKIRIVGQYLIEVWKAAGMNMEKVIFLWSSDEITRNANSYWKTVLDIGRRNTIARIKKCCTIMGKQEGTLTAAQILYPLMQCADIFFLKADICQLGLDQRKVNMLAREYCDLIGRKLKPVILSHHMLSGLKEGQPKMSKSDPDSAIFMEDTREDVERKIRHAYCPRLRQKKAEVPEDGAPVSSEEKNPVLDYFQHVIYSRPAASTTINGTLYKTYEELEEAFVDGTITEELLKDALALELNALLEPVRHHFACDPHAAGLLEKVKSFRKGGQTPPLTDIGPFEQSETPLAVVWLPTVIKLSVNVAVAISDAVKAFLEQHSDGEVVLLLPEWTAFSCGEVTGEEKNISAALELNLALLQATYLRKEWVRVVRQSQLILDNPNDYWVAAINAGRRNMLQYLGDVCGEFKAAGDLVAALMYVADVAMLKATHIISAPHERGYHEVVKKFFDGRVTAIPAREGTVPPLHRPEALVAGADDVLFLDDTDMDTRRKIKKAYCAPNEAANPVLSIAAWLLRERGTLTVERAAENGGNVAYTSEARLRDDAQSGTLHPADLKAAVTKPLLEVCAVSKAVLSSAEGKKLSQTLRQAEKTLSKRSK
In words: Trypanosoma cruzi tyrosyl tRNA synthetase (TcYRS) _High Tyrosine SOP. Note: in the data most compounds retested in dose-response had high values. The note with it: 30 µM. Format: functional.

The target of assay [8] is T4, Tyrosyl-tRNA synthetase, putative (Trypanosoma cruzi (strain CL Brener)). Briefly: Trypanosoma cruzi tyrosyl tRNA synthetase (TcYRS) SOP. Format: functional. The note with it: 30 µM.
The target in assay [9] is Chromo domain-containing protein 1 (Saccharomyces cerevisiae (strain ATCC 204508 / S288c) (Baker's yeast)) (UniProt P32657). In words: ScCHD-1 Enzyme Inhibition Assay. Note: in the data most compounds retested in dose-response had high values. In kind it is functional. The note with it: 30 µM.

For some of these results: Entries with a potency or affinity are not part of this list.

Chromo domain-containing protein 1 (Saccharomyces cerevisiae (strain ATCC 204508 / S288c) (Baker's yeast)), sequence (P32657 whole entry, the tested form may be a part): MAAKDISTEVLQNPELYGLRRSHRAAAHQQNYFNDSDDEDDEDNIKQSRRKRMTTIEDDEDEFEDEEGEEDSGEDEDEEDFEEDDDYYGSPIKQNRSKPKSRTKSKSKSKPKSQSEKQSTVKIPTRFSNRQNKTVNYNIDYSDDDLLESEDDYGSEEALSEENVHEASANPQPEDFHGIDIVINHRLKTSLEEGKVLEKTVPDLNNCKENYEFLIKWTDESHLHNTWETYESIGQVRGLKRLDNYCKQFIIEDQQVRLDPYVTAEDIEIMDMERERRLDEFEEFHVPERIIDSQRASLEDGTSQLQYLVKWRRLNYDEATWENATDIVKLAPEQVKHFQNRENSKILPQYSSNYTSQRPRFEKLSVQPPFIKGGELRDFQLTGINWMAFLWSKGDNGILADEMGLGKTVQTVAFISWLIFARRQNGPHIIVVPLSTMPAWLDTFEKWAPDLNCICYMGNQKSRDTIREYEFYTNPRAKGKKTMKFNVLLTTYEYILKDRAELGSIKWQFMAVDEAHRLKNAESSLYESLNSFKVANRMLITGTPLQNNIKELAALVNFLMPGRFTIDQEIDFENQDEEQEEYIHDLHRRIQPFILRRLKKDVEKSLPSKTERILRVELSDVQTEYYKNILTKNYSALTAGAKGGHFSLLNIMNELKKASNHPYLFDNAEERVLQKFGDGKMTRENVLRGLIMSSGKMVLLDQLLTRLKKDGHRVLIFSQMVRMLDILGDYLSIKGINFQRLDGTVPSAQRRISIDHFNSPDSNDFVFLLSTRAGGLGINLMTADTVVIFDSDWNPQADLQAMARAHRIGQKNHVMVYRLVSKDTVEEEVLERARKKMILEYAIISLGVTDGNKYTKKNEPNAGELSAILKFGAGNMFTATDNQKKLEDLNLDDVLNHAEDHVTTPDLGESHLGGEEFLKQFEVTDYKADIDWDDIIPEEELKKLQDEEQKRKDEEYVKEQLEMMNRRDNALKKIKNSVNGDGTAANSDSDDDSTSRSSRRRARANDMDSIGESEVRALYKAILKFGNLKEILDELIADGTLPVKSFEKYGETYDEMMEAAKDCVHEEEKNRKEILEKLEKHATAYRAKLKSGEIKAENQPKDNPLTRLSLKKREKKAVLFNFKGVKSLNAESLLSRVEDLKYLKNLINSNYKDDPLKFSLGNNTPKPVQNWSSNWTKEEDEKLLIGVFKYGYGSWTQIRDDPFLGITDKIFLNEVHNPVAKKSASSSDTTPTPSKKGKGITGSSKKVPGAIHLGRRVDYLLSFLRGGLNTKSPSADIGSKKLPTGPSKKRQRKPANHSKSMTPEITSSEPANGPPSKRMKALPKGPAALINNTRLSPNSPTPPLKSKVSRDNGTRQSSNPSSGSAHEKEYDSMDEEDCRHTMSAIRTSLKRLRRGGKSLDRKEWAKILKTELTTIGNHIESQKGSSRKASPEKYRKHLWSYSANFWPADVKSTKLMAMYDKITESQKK
Sialic acid-binding Ig-like lectin 9 (Homo sapiens), sequence (Q9Y336 whole entry): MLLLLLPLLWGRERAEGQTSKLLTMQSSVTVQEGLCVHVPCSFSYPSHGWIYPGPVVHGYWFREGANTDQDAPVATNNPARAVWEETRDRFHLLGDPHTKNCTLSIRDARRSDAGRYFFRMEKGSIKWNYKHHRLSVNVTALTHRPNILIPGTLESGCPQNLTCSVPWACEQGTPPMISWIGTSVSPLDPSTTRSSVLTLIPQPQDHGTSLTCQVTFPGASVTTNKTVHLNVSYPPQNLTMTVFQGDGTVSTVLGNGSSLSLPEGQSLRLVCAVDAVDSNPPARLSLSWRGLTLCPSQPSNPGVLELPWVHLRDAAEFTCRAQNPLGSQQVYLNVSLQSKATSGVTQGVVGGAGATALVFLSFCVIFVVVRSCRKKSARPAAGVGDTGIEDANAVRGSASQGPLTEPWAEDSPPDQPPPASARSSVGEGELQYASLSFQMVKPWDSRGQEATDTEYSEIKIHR
Protein translocase subunit SecA (Escherichia coli (strain K12)), sequence (P10408 whole entry): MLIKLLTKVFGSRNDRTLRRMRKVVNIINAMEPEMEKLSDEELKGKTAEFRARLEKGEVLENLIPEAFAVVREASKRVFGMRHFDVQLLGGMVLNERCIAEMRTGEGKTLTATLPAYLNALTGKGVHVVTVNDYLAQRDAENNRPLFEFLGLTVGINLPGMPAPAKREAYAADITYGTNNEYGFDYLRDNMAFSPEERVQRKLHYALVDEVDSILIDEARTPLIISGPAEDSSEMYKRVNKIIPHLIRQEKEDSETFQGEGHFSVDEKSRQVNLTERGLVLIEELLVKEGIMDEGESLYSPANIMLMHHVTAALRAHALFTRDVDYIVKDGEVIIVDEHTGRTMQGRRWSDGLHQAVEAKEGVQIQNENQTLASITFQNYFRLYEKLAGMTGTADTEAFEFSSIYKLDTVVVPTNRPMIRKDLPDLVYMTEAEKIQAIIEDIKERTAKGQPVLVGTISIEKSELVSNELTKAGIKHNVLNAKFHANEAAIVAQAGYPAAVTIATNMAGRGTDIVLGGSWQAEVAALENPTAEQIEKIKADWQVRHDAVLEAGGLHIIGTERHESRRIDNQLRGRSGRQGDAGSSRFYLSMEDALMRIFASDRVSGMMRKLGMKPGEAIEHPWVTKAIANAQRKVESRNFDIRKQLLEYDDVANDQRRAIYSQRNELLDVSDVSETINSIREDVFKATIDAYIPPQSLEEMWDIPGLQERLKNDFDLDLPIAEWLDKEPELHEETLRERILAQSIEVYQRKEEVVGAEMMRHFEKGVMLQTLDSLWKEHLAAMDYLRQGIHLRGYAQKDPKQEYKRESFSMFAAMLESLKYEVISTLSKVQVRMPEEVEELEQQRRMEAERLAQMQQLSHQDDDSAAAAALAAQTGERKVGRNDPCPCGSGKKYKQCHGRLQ

For the compound `CNC(=O)C1(CCCc2ccncc2)CCCN1` (stereo unspecified), the Percent Effect in assay [1] is -0.846%; in assay [2], 12.2%; in assay [3], 14.6%; in assay [4] it was 0.634%; in the assay on Trypanosoma cruzi, -2.96%; in assay [5], -2.09%. In addition, the Percent Effect was 12.3% in [6]; 1.56% in the assay filed under Homo sapiens; 7.53% in assay [7]; 22.1% in [8]; -10.5% in assay [9].

As for `Cc1ccc(C)c(-n2ccc3nc(N4CCCC4)ncc3c2=O)c1`, the Percent Effect in assay [1] is -0.118%; in assay [2] it was -6.67%; in assay [3], 21.7%; in [4], 3.47%; in the assay with Trypanosoma cruzi, -2.16%; in assay [5], -6.16%. Moreover, the Percent Effect in assay [6] was -2.96%; in the assay filed under Homo sapiens, -1.59%; in assay [7], 3.17%; in assay [8], -5.13%; in [9] it was -0.262%.

Consider `Cn1nc(C#N)c2c1CN(C(=O)c1cccnc1)CCC2`, for which the Percent Effect in [1] is -4.61%; in assay [2], 2.6%; in [3], -0.491%; in assay [4] it was -7%; in the assay on Trypanosoma cruzi, -2.66%; in assay [5], -1.94%. The Percent Effect was 3.13% in assay [6]; 6.32% in the assay listed under Homo sapiens; -2.12% in assay [7]; -6.41% in [8]; -0.821% in [9].

As to `CCN(CC)S(=O)(=O)N1CCCC(c2cccc(C(=O)O)c2)C1` (stereo unspecified), the Percent Effect in assay [1] was -3.72%; in assay [2] it was 16.2%; in [3] it was -6.67%; in assay [4], 19.8%; with Trypanosoma cruzi, 6.56%; in [5] it was 0.952%. Moreover, the Percent Effect in assay [6] was 10.9%; in the assay listed under Homo sapiens, 5.56%; in [7] it was 6.88%; in assay [8] it was 17.1%; in assay [9] it was -5.44%.

For `O=C(Nc1cccc(CNCc2cccs2)c1)C1CCCC1`, the Percent Effect was -4.41% in [1]; 13.2% in assay [2]; -0.852% in [3]; -3.26% in assay [4]; 2.15% in the assay on Trypanosoma cruzi; -2.16% in assay [5]. Besides, the Percent Effect in assay [6] is 2.45%; in the assay filed under Homo sapiens, 3.75%; in [7] it was 6.4%; in assay [8] it was 18.5%; in assay [9], -4.46%.

As to `CCn1cnnc1CNC(=O)N1CCN(c2nc(C)c(C)s2)CC1`, the Percent Effect is -8.34% in [1]; 10.4% in [2]; -7.32% in assay [3]; 12.2% in [4]; 4.68% in the assay on Trypanosoma cruzi; -4.27% in [5]. The Percent Effect in assay [6] is 0.676%; in the assay filed under Homo sapiens it was -2.89%; in assay [7], 5.83%; in assay [8], 19.5%; in assay [9] it was -9.23%.

In the case of `CCOC1CCN(C(=O)c2cnn(-c3ccccc3Cl)c2)CC1`, the Percent Effect in [1] is -4.12%; in assay [2], 8.11%; in [3] it was -9.38%; in [4], 9.51%; in the assay with Trypanosoma cruzi, 0.283%; in [5] it was 0.802%. In addition, the Percent Effect in [6] is 2.34%; in the assay listed under Homo sapiens it was 4.91%; in assay [7], 6.4%; in assay [8] it was 16.1%; in assay [9], -0.798%.

For `Cc1cc(=O)[nH]c(SCC(=O)N(C)CC2Cc3ccccc3CN2C)n1` (stereo unspecified), the Percent Effect was -6.85% in [1]; 5.41% in [2]; -2.17% in [3]; -6.16% in [4]; -0.489% with Trypanosoma cruzi; -0.744% in [5]. The Percent Effect in assay [6] was 5.75%; in the assay filed under Homo sapiens, -12.2%; in [7], 6.45%; in assay [8], 8.64%; in [9], -4.63%.

For `CNS(=O)(=O)c1ccc(C(=O)N2CCCC2Cc2ccccc2)o1` (stereo unspecified), the Percent Effect in assay [1] was -3.24%; in assay [2] it was -42.1%; in [3], 1.36%; in assay [4], -2.48%; in the assay with Trypanosoma cruzi it was 2.52%; in assay [5], 1.8%. For the same compound, the Percent Effect in assay [6] was 12.6%; in the assay filed under Homo sapiens it was 16.6%; in assay [7] it was 4.43%; in assay [8] it was 16.1%; in [9] it was -9.41%.

As to `COCC(=O)N1CCN(Cc2coc(-c3cccc(F)c3)n2)CC1`, the Percent Effect in assay [1] was -5.28%; in assay [2] it was 0%; in [3], 2.98%; in assay [4], 4.95%; in the assay on Trypanosoma cruzi it was -2.62%; in assay [5], 0%. The Percent Effect turned out to be 1.18% in [6]; 9.99% in the assay filed under Homo sapiens; 8.74% in [7]; 7.32% in assay [8]; 1.75% in [9].

Turning to `Cc1ccc(N2CCCN(C(=O)C3(C#N)CCCCC3)CC2)nn1`, the Percent Effect in assay [1] was -6.11%; in assay [2], 5.26%; in [3], -4.48%; in assay [4], 3.79%; with Trypanosoma cruzi, 6.39%; in assay [5] it was 1.53%. Also, the Percent Effect in [6] is 0.668%; in the assay listed under Homo sapiens, -2.34%; in assay [7] it was 5.39%; in assay [8], 0%; in assay [9], -14.5%.
